This note sets out measurements from PMC9838217, “Structure of SALL4 zinc finger domain reveals link between AT-rich DNA binding and Okihiro syndrome”.

Substitutions are numbered along the chain they refer to.

Common to all, as to assay: HT-SELEX; high values mean tight binding
Common to all, as to conditions: protein: recombinant; vector His6-GST; dsDNA, one strand shown

For assay [1], the target named is T1, SALL4 ZFC4 WT (HT-SELEX) (Mus musculus, UniProt Q8BX22 870-940).
T1 sequence: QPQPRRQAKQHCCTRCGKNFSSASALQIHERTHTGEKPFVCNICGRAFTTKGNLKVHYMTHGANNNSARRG
An outline of the steps:
(§1)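 Up to 6 cycles of selection were run in triplicate. In each, purified recombinant mouse SALL4 zinc finger cluster 4 (residues 870–940, 1 µg) was incubated with library DNA (1.5 µg first cycle, 200 ng later) in 100 µl of 10 mM Tris–HCl pH 7.5, 50 mM NaCl, poly(dI-dC), DTT for 10 min at room temperature, then complexes were captured on Ni2+ beads, washed and PCR-amplified; final pools were MiSeq-sequenced and scanned for 6-mers. Binding signal is each canonical k-mer's read fraction as fold change versus the initial random library.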

Assay [2] deals with T2, SALL4 ZFC4 R900W (HT-SELEX) (Mus musculus, UniProt Q8BX22 870-940, R900W).
T2 sequence: T1 sequence with R31W
An outline of the steps: as §1

In assay [3] the target is T3, SALL4 ZFC4 G921D (HT-SELEX) (Mus musculus, UniProt Q8BX22 870-940, G921D).
T3 sequence: T1 sequence with G52D
In a few lines:
as §1

With AAAGTG, the binding signal in assay [1] amounted to 1.1 ± 0.0306 fold-change vs cycle 0; in assay [2] it was 1.23 ± 0.0192 fold-change vs cycle 0; in assay [3], 1.22 ± 0.0345 fold-change vs cycle 0.
AACACA: the values for the binding signal in assay [1], in assay [2] and in assay [3] were 1.18 ± 0.0535 fold-change vs cycle 0, 1.29 ± 0.058 fold-change vs cycle 0 and 1.27 ± 0.0417 fold-change vs cycle 0, respectively.
The corresponding values for GTTCCA are 0.74 ± 0.03 fold-change vs cycle 0, 0.862 ± 0.0102 fold-change vs cycle 0 and 0.915 ± 0.0401 fold-change vs cycle 0.
For TGACAA, the binding signal is 1.16 ± 0.0336 fold-change vs cycle 0 in assay [1], 1.29 ± 0.0235 fold-change vs cycle 0 in assay [2] and 1.26 ± 0.0515 fold-change vs cycle 0 in assay [3].
Turning to GCATCC, the binding signal in assay [1] amounted to 0.382 ± 0.0508 fold-change vs cycle 0; in assay [2], 0.43 ± 0.0105 fold-change vs cycle 0; in assay [3], 0.551 ± 0.0913 fold-change vs cycle 0.
With ATCTGG, the values for the binding signal in assay [1], in assay [2] and in assay [3] were 0.78 ± 0.0274 fold-change vs cycle 0, 0.839 ± 0.0522 fold-change vs cycle 0 and 0.901 ± 0.0524 fold-change vs cycle 0, respectively.
Consider ACTCTC, for which the figures for the binding signal in assay [1], in assay [2] and in assay [3] were 0.904 ± 0.0319 fold-change vs cycle 0, 1.05 ± 0.0292 fold-change vs cycle 0 and 1.07 ± 0.0307 fold-change vs cycle 0, respectively.
As to TACAAA, the binding signal worked out at 1.84 ± 0.0971 fold-change vs cycle 0 in assay [1], 1.82 ± 0.0757 fold-change vs cycle 0 in assay [2] and 1.67 ± 0.0747 fold-change vs cycle 0 in assay [3].
As to TCCCCA, the binding signal in assay [1] is 0.461 ± 0.0365 fold-change vs cycle 0; in assay [2] it was 0.533 ± 0.0451 fold-change vs cycle 0; in assay [3], 0.593 ± 0.0323 fold-change vs cycle 0.
Consider AGAAGA, for which the binding signal was determined as 1.43 ± 0.0638 fold-change vs cycle 0 in assay [1], 1.64 ± 0.118 fold-change vs cycle 0 in assay [2] and 1.47 ± 0.162 fold-change vs cycle 0 in assay [3].
For AACACG, the binding signal in assay [1] amounted to 0.6337 ± 0.00219 fold-change vs cycle 0; in assay [2], 0.737 ± 0.0205 fold-change vs cycle 0; in assay [3] it was 0.823 ± 0.0377 fold-change vs cycle 0.
The like results for ATCGTG were, in that order, 0.701 ± 0.0455 fold-change vs cycle 0, 0.775 ± 0.0256 fold-change vs cycle 0 and 0.876 ± 0.0311 fold-change vs cycle 0.
As for TCAGCA, the values for the binding signal in assay [1], in assay [2] and in assay [3] were 0.676 ± 0.0405 fold-change vs cycle 0, 0.74 ± 0.0606 fold-change vs cycle 0 and 0.841 ± 0.0603 fold-change vs cycle 0, respectively.
AGACCC: the binding signal worked out at 0.415 ± 0.0196 fold-change vs cycle 0 in assay [1], 0.511 ± 0.0173 fold-change vs cycle 0 in assay [2] and 0.612 ± 0.0617 fold-change vs cycle 0 in assay [3].
The corresponding values for AATCAA are 2.03 ± 0.0966 fold-change vs cycle 0, 2 ± 0.106 fold-change vs cycle 0 and 1.81 ± 0.125 fold-change vs cycle 0.
For the sequence GATGGA, the binding signal in assay [1] stood at 0.878 ± 0.0295 fold-change vs cycle 0; in assay [2], 0.978 ± 0.0402 fold-change vs cycle 0; in assay [3], 0.97 ± 0.0258 fold-change vs cycle 0.
With AAATAC, the binding signal in assay [1] is 1.75 ± 0.12 fold-change vs cycle 0; in assay [2], 1.68 ± 0.0912 fold-change vs cycle 0; in assay [3], 1.59 ± 0.0866 fold-change vs cycle 0.
The corresponding values for AGCTTA are 1.21 ± 0.0616 fold-change vs cycle 0, 1.28 ± 0.0778 fold-change vs cycle 0 and 1.27 ± 0.0883 fold-change vs cycle 0.
Consider CCTAAA, for which the binding signal in assay [1] turned out to be 1.13 ± 0.0805 fold-change vs cycle 0; in assay [2], 1.27 ± 0.0327 fold-change vs cycle 0; in assay [3], 1.18 ± 0.0527 fold-change vs cycle 0.
Regarding TCCTAA, the values for the binding signal in assay [1], in assay [2] and in assay [3] were 1.43 ± 0.0908 fold-change vs cycle 0, 1.56 ± 0.119 fold-change vs cycle 0 and 1.46 ± 0.14 fold-change vs cycle 0, respectively.
In the case of CTAAGC, the binding signal in assay [1] was found to be 0.7 ± 0.0291 fold-change vs cycle 0; in assay [2], 0.793 ± 0.0207 fold-change vs cycle 0; in assay [3] it was 0.857 ± 0.014 fold-change vs cycle 0.
The like results for ACCATG were, in that order, 0.8385 ± 0.0023 fold-change vs cycle 0, 0.925 ± 0.0262 fold-change vs cycle 0 and 0.997 ± 0.0244 fold-change vs cycle 0.
On to GTGACA, for which the binding signal worked out at 0.691 ± 0.0164 fold-change vs cycle 0 in assay [1], 0.813 ± 0.0124 fold-change vs cycle 0 in assay [2] and 0.852 ± 0.0256 fold-change vs cycle 0 in assay [3].
The like results for ATATCG were, in that order, 1.31 ± 0.0501 fold-change vs cycle 0, 1.15 ± 0.0369 fold-change vs cycle 0 and 1.194 ± 0.00992 fold-change vs cycle 0.
For AACCAA, the binding signal came out at 1.22 ± 0.0287 fold-change vs cycle 0 in assay [1], 1.31 ± 0.0414 fold-change vs cycle 0 in assay [2] and 1.28 ± 0.0656 fold-change vs cycle 0 in assay [3].
The corresponding values for ATGGGA are 0.904 ± 0.0547 fold-change vs cycle 0, 0.99 ± 0.053 fold-change vs cycle 0 and 0.966 ± 0.0349 fold-change vs cycle 0.
For ATACCG, the binding signal turned out to be 0.646 ± 0.0192 fold-change vs cycle 0 in assay [1], 0.699 ± 0.038 fold-change vs cycle 0 in assay [2] and 0.799 ± 0.0271 fold-change vs cycle 0 in assay [3].
Consider AGAAAT, for which the binding signal in assay [1] was 2.29 ± 0.182 fold-change vs cycle 0; in assay [2] it was 2.02 ± 0.161 fold-change vs cycle 0; in assay [3], 1.78 ± 0.161 fold-change vs cycle 0.
For AAATCG, the binding signal worked out at 0.874 ± 0.0288 fold-change vs cycle 0 in assay [1], 0.918 ± 0.0124 fold-change vs cycle 0 in assay [2] and 1.02 ± 0.0396 fold-change vs cycle 0 in assay [3].
With ACGTAT, the binding signal is 1.2 ± 0.0268 fold-change vs cycle 0 in assay [1], 1.28 ± 0.0492 fold-change vs cycle 0 in assay [2] and 1.23 ± 0.0551 fold-change vs cycle 0 in assay [3].
